# Only some compounds are listed: those with a hit (about 10% of all), similar ones and a draw of the others.
# G9a block: inhibitors of human histone lysine methyltransferase G9a. Q96KQ7. G9a H3K9 monomethylation, AlphaScreen, 2 h. Potency, µM (series often up to 102 µM), for the others: top-dose activity, negative = inhibition, usual class: inhibitors. 350,000 tested, 8.8% active. AID 504332; also: potency is read from the fitted curve at half-maximal effect; % is scaled to controls: 0 for no effect and ±100 for the full control effect; nearly all actives have a fitted effect of over 75% in size
#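 Chemiluminescent proximity detection of H3K9 monomethylation, read after 10 min bead incubation in the dark. Reaction: 20 nM G9a, 500 nM biotin-H3K9 peptide, 20 uM SAM cofactor, 2 h, room temperature, following 15 min enzyme-compound preincubation.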
# BAZ2B inh: blocks human BAZ2B. AlphaScreen BAZ2B-H3K14Ac peptide displacement. Potency, µM (titrated, usually from 114 µM), inactives show at the highest dose activity change, negative = inhibition, actives largely listed as inhibitors. 360,000 tested, 4.4% active; also: potency is read from the fitted curve at half-maximal effect; % is scaled to controls: 0 for no effect and ±100 for the full control effect; nearly all actives have a fitted effect of over 60% in size
#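 BAZ2B 50 nM plus b-H3(5-23)K14Ac 50 nM, PBS pH 7.4/0.01% Tween-20, 30 min RT; compound added (max 110 uM), 30 min RT; streptavidin donor/Ni-chelate acceptor beads 10 ug/mL final, 20 min dark; AlphaScreen read.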
# Six1-Eya2 blk: inhibitors of human Six1/Eya2 interaction; Q15475+O00167; AlphaScreen GST-Six1/His-Eya2 binding, biochemical; hits give low values; activity change, % (concentration not given with the values); 360,000 tested, 0.56% active; AID 651725; in the data active = activity change below about -65%; inconclusive = mostly about -30% to -63%; also: % is scaled to controls: 0 for no effect and ±100 for the full control effect
# Target sequence (O00167 whole entry, looked up): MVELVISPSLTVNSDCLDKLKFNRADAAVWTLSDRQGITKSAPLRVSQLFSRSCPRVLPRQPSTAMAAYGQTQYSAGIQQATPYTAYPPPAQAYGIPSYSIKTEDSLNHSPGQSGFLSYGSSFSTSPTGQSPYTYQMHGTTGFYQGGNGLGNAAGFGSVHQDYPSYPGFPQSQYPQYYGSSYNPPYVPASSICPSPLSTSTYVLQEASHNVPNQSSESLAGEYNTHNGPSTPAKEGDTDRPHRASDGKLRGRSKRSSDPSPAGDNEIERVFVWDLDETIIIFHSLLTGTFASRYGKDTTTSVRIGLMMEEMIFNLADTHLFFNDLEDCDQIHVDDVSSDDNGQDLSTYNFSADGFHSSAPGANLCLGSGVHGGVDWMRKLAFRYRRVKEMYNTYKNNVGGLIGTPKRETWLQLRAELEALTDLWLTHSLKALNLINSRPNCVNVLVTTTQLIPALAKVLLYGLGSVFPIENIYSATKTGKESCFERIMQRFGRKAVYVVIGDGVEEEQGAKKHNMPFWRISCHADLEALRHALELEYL
# Target sequence (Q15475 whole entry, looked up): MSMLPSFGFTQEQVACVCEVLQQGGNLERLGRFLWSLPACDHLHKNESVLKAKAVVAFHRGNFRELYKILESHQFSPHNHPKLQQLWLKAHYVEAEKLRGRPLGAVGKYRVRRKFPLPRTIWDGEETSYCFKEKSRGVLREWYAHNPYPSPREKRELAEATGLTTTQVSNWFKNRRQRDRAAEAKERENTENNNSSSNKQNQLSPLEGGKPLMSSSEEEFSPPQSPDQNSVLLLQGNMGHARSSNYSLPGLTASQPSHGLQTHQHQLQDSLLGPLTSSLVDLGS
#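 Compounds are tested against tagged Six1 and Eya2 proteins bridged by glutathione donor and nickel acceptor beads; after a one-hour incubation at 37 °C without light, AlphaScreen emission is recorded.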
# JMJD2A Tudor: inhibitors of human JMJD2A Tudor domain; Potency, µM (highest dose often 114 µM), for the others: top-dose activity change, negative = inhibition, actives largely listed as inhibitors; 390,000 tested, 4.4% active; AlphaScreen JMJD2A-Tudor / H3K4me3 peptide binding; AID 504339; also: potency is read from the fitted curve at half-maximal effect; % is scaled to controls: 0 for no effect and ±100 for the full control effect; nearly all actives have a fitted effect of over 50% in size
# HP1b chromo inh: HP1-beta chromodomain-methylated histone interaction inhibition | 390,000 tested, 0.56% active | P83916 | Potency, µM (doses to about 114 µM), for inactives: at the top dose activity change, negative = inhibition, most hits filed as inhibitors | AlphaScreen HP1-beta / biotin-H3K9me3 peptide binding; also: potency is read from the fitted curve at half-maximal effect; nearly all actives have a fitted effect of over 70% in size
#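 HP1-beta protein (50 nM final) preincubated 30 min at room temperature with biotinylated H3(1-18)K9me3 peptide (50 nM) in PBS pH 7.4, 0.01% Tween-20, then compound added for 30 min. AlphaScreen streptavidin donor/nickel chelate acceptor beads (10 ug/mL final), 30 min dark, luminescence read.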
# CtBP-E1A inh: CtBP/E1A binding inhibition; 340,000 tested, 0.49% active; AID 651724; activity change, % (concentration not given with the values); AlphaScreen GST-E1A/His-CtBP binding, 1536-well; hits give low values; in the data active = activity change below about -65%; inconclusive = mostly about -30% to -63%; also: % is scaled to controls: 0 for no effect and ±100 for the full control effect
#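 AlphaScreen with 125 nM GST-E1A and 125 nM His-CtBP (5X stocks) in Tris pH 8.0, 300 mM NaCl, BSA, Tween 20, TCEP. Compounds preincubated 2 h at 37 deg C, then glutathione donor/nickel acceptor beads added for 1 h at 37 deg C in dark.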
# Active calls of the source: *; ? = inconclusive; . = no result given; [ ] = dose if it differs, or a comment. Unless noted, calls follow the shape of the dose curve; as a rule, active = well fitted inhibition curve with a large enough effect; inconclusive = small, poorly fitted or top-dose-only effect; inactive = no such curve, though single readings can be large or run the other way.
SMILES,G9a block,BAZ2B inh,Six1-Eya2 blk,JMJD2A Tudor,HP1b chromo inh,CtBP-E1A inh
COc1ccc(OC)c(CC(=O)Nc2ccc3c(c2)CCC3)c1,26%,-6%,-2,-22%,-7%,-10
O=C(O)c1ccc(NS(=O)(=O)c2ccc3c(c2)C2C=CCC2C(c2ccccc2F)N3)cc1 (centres undefined),10µM*,50µM*,-17,?,5%,-5
CC(=O)c1ccc2c3c(cc(C)c2c1)CCCC3,.,.,5,141%,168%,34
COc1ccc(CN2CCN(Cc3ccc(C)cc3)CC2)c(OC)c1,50µM*,22µM*,-10,3.2µM*,?,-6
Cc1onc(-c2c(Cl)cccc2Cl)c1C(=O)NNc1ccccc1,.,?,-1,79µM*,-30%,-25
CC(C)(C)c1ccc(-c2nnc(SCC(=O)NC3CCS(=O)(=O)C3)n2N)cc1 (centres undefined),20µM*,.,-7,-24%,9%,-10
CC1Cc2ccccc2N1C(=O)c1ccc(N2CCCC2)c([N+](=O)[O-])c1 (centres undefined),?,25µM*,?,45µM*,-15%,?
O=S(=O)(O)CC(S)CS (centres undefined),-34%[2.33 µM],.,.,.,.,.
C/C(=N\Nc1ccccc1[N+](=O)[O-])c1ccc(N2CCOCC2)cc1,-27%,1µM*,0,?,10µM*,-9
C/C(CC(=O)Nc1ccc(N(C)C)cc1)=N\NC(=O)c1ccccc1Cl,.,.,16,.,.,24
CCCS(=O)(=O)c1ncc(Cl)c(C(=O)Nc2ccc(S(=O)(=O)Nc3ncccn3)cc2)n1,18µM*,-18%,-83*,-3%,63%,-77*
COc1cccc(/C=C2\SC(=S)N(CCCC(=O)N(CCO)c3ccccc3)C2=O)c1,?,?,-13,35µM*,-23%,-17
O=C(C=Cc1ccco1)c1ccc([N+](=O)[O-])cc1,.,.,2,?,?,0
CCOC(=O)C1CCN(C(=O)CC(C)c2ccccc2)CC1 (centres undefined),7%[59 µM],-24%,3,28µM*,?,0
O=C(CCC(=O)N1CCN(Cc2ccc(F)cc2)CC1)Nc1nnc(C(F)(F)F)s1,-12%[12.7 µM],-1%,11,-15%,33%,-1
Cc1ccc2nc(SCC(=O)NNC(=O)c3ccccc3)[nH]c2c1,25µM*,8%,-1,-20%,34%,-5
C=CCn1c(SCC(=O)NCCOC)nc2scc(-c3ccco3)c2c1=O,45µM*,?,-9,79µM*,2%,-3
Cc1cc(C)cc(N=Cc2[nH]c3ccc(Br)c(Cl)c3c2O)c1,13µM*,?,1,?,?,-10
O=C(COc1ccccc1F)Nc1ccc2nc(SCC(=O)N3CCCC3)sc2c1,2%[59 µM],-34%,.,-10%,50%,.
CCc1ccc(C(=O)COC(=O)C(Cc2c[nH]c3ccccc23)NC(=O)c2ccc(CC)cc2)cc1 (centres undefined),-31%[59 µM],-7%,.,-9%,-4%,.
O=C1CCCCC(=O)[C@H](O)C[C@H](COCc2ccccc2)O1,.,.,6,.,.,0
Cn1c(=O)n(C)c2cc([N+](=O)[O-])c(N3CCN(S(C)(=O)=O)CC3)cc21,1%[59 µM],50µM*,-1,-8%,28%,-3
CC(=O)c1cccc(NC(=O)CN2CCN(S(=O)(=O)/C=C/c3ccccc3)CC2)c1,-1%[12.7 µM],8%,4,0%,23%,2
COc1cc(NS(=O)(=O)c2ccc(Nc3nc(-c4ccccn4)cs3)cc2)nc(OC)n1,-34%,?,-79*,?,3%,-76*
COc1ccc(N(C(=O)COc2ccc(Br)cc2)S(=O)(=O)c2ccc(C)cc2)cc1,-44%[59 µM],-4%,.,-5%,27%,.
SMILES,G9a block,BAZ2B inh,Six1-Eya2 blk,JMJD2A Tudor,HP1b chromo inh,CtBP-E1A inh
CCC(c1nnnn1CCOC)N1CCN(c2nc3ccccc3s2)CC1 (centres undefined),?,-16%,0,-6%,36%,0
COCCn1nnnc1C(C(C)C)N1CCN(C(=O)c2ccco2)CC1 (centres undefined),-3%[12.7 µM],-1%,14,45µM*,0%,-1
c1cncc(-c2nc(NCCCn3ccnc3)c3ccccc3n2)c1,-25%,10µM*,-73*,20µM*,21%,-11
c1csc(-c2nnc(N3CCOCC3)c3ccccc23)c1,40µM*,-27%,-14,-2%[11.4 µM],1%,.
Cc1c(Cl)cc(-n2cnnn2)cc1[N+](=O)[O-],-29%,-2%,2,-11%,48%,.
Cn1cc(/C=N/NC(=O)c2cc3cc(Br)ccc3o2)c2ccccc21,50µM*,3%,3,-9%,36%,9
CSCCNC(=O)C1(C)CCN1C(=O)c1ccc(C(C)(C)C)cc1 (centres undefined),.,.,-3,.,.,1
COc1ccccc1C(=O)NCCN1CCCC1,.,.,6,.,.,0
CCC(=O)c1ccc(OCC(=O)N(C)CC(=O)Nc2cccc(F)c2)cc1,-13%[59 µM],-10%,4,0%,67%,.
CCOC(=O)N1C2C=C(C)[C@@H]2[C@@H]2CC(=O)N21 (some centres undefined),12%[59 µM],-7%,9,-4%,45%,2
CCc1ccc(NC(=O)c2noc3c2CCC3)cc1,20%[12.7 µM],50µM*,-6,56µM*,-16%,6
Cc1ccc(C2/C(=C(/O)c3cnn(-c4ccccc4)c3C)C(=O)C(=O)N2CCN2CCOCC2)o1 (centres undefined),?,79µM*,6,?,14%,2
CCCCCC(=O)N1C[C@H](O)[C@@H](n2cc(C3CC3)nn2)C[C@@H]1c1ccc(C)cc1,.,.,-1,.,.,-1
Cc1ccc(-c2nc(CN(Cc3c(C)nn(C)c3C)C(C)C)c(C)o2)o1,.,-9%,-90*,-16%,29%,-6
Cc1cc(NC(=O)CSCC(=O)OCC(=O)c2cccc(Br)c2)no1,6%[12.7 µM],-26%,-6,-29%,8%,-6
Cc1ccc(NCc2ccccc2OCc2ccccc2F)cc1,?,?,-28,?,-25%,-23
Nc1cc2nc[nH]c2cc1N,18µM*,28µM*,?,50µM*,41%,?
Cc1cccc(C)c1N1CCN(C(c2cc3ccccc3o2)c2nnnn2C(C)(C)C)CC1 (centres undefined),.,.,-14,.,.,-3
OCC[C@@H]1C[C@H](O)[C@@H](O)[C@@]2(CCCc3ccccc3O2)O1,28µM*,-18%,1,-21%,45%,6

# Assay outcomes: PubChem, National Center for Advancing Translational Sciences (NCATS)
